“And” between values parts separate entries of the source, which are not always exact repeats. Equal values may be shown once. Among all 5,500 compounds or so, about 2,000 (36%) were called active. About 18% were inconclusive and are not listed. No stated cut-off is given here; in the data, active means normalized growth mostly below about 0.91 (no sharp cut-off); inconclusive means no clear call, values can overlap the other calls; inactive means mostly above about 0.92. This is one part of the list.
Experiment: chemical genetic growth profiling, strain panel (AID 1159580);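 further: tested at 20 µM; growth read once vehicle control cultures reached saturation at 30 °C; 1 = growth at the plate median or of vehicle wells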
Settings: S. cerevisiae deletion strains, growth OD

Measured: normalized growth

CC12CCC(CC1)C(C)(C)O2
inactive: locus YAL013W, strain DEP1, stronger effect = lower value 1 | locus YAL021C, strain ccr4, stronger effect = lower value 0.963 | locus YAL026C, strain drs2, stronger effect = lower value 0.973 | locus YAL030W, strain snc1, stronger effect = lower value 0.998 | locus YBL061C, strain skt5, stronger effect = lower value 0.967 | locus YBR009C, strain hhf1, stronger effect = lower value 0.994 | locus YBR021W, strain FUR4, stronger effect = lower value 1.02 | locus YBR023C, strain chs3, stronger effect = lower value 0.974 | locus YBR171W, strain sec66, stronger effect = lower value 0.966 | locus YBR229C, strain ROT2, stronger effect = lower value 1 | locus YBR231C, strain swc5, stronger effect = lower value 1.02 | locus YBR279W, strain paf1, stronger effect = lower value 0.988 | locus YCL011C, strain gbp2, stronger effect = lower value 0.974 | locus YCL016C, strain dcc1, stronger effect = lower value 0.986 | locus YCL029C, strain bik1, stronger effect = lower value 1.01 | locus YCL061C, strain MRC1, stronger effect = lower value 0.968 | locus YCL069W, strain vba3, stronger effect = lower value 0.977 | locus YCR088W, strain abp1, stronger effect = lower value 0.985 | locus YDL005C, strain med2, stronger effect = lower value 0.975 | locus YDL035C, strain GPR1, stronger effect = lower value 0.999 | locus YDL040C, strain nat1, stronger effect = lower value 0.997 | locus YDL074C, strain BRE1, stronger effect = lower value 1.02 | locus YDL101C, strain DUN1, stronger effect = lower value 1 | locus YDL185W, strain tfp1, stronger effect = lower value 1.01 | locus YDL192W, strain arf1, stronger effect = lower value 1.02 | locus YDR001C, strain nth1, stronger effect = lower value 0.995 | locus YDR069C, strain doa4, stronger effect = lower value 0.966 | locus YDR101C, strain arx1, stronger effect = lower value 0.996 | locus YDR137W, strain rgp1, stronger effect = lower value 1.04 | locus YDR150W, strain NUM1, stronger effect = lower value 1 | locus YDR159W, strain sac3, stronger effect = lower value 1.01 | locus YDR162C, strain NBP2, stronger effect = lower value 0.978 | locus YDR195W, strain ref2 0.982 | locus YDR297W, strain sur2, stronger effect = lower value 0.985 | locus YDR318W, strain mcm21, stronger effect = lower value 1.02 | locus YDR334W, strain swr1, stronger effect = lower value 0.974 | locus YDR335W, strain msn5, stronger effect = lower value 0.985 | locus YDR388W, stronger effect = lower value 1.02 | locus YDR392W, strain spt3, stronger effect = lower value 0.935 | locus YDR502C, strain sam2, stronger effect = lower value 1.01 | locus YEL003W, strain gim4, stronger effect = lower value 0.989 | locus YEL037C, strain rad23, stronger effect = lower value 0.97 | locus YEL061C, strain CIN8 (second series), stronger effect = lower value 0.98 | locus YEL061C, strain CIN8, stronger effect = lower value 1 | locus YER015W, strain faa2, stronger effect = lower value 0.979 | locus YER016W, strain bim1, stronger effect = lower value 0.992 | locus YER110C, stronger effect = lower value 1.02 | locus YER111C, strain swi4, stronger effect = lower value 0.97 | locus YER155C, strain BEM2 (second series), stronger effect = lower value 0.977 | locus YER155C, strain BEM2, stronger effect = lower value 1.01 | locus YER167W, strain BCK2, stronger effect = lower value 1 | locus YFR010W, strain ubp6, stronger effect = lower value 0.967 | locus YGL078C, strain dbp3, stronger effect = lower value 1.03 | locus YGL086W, strain mad1, stronger effect = lower value 0.986 | locus YGL167C, strain pmr1, stronger effect = lower value 0.979 | locus YGL173C, strain kem1, stronger effect = lower value 0.971 | locus YGL227W, strain vid30, stronger effect = lower value 0.986 | locus YGL240W, strain doc1, stronger effect = lower value 0.997 | locus YGL248W, strain PDE1, stronger effect = lower value 1.01 | locus YGL253W, strain hxk2, stronger effect = lower value 0.963 | locus YGR078C, strain PAC10, stronger effect = lower value 1 | locus YGR135W, strain pre9, stronger effect = lower value 1.06 | locus YGR229C, strain SMI1, stronger effect = lower value 0.999 | locus YGR252W, strain gcn5, stronger effect = lower value 1.04 | locus YHR013C, strain ard1, stronger effect = lower value 0.967 | locus YHR027C, strain rpn1, stronger effect = lower value 0.984 | locus YHR030C, strain SLT2, stronger effect = lower value 1.01 and 0.978 | locus YHR079C, strain IRE1 (second series), stronger effect = lower value 1.01 | locus YHR079C, strain IRE1, stronger effect = lower value 0.993 | locus YHR094C, strain hxt1, stronger effect = lower value 1.02 | locus YHR129C, strain ARP1, stronger effect = lower value 1.01 | locus YHR142W, strain chs7, stronger effect = lower value 0.979 | locus YHR200W, strain rpn10, stronger effect = lower value 1.01 | locus YIL066C, strain RNR3, stronger effect = lower value 0.998 | locus YIL073C, strain SPO22, stronger effect = lower value 1 | locus YIL125W, strain kgd1, stronger effect = lower value 1.02 | locus YIR030C, strain dcg1, stronger effect = lower value 1.03 | locus YJL092W, strain hpr5, stronger effect = lower value 0.954 | locus YJL095W, strain BCK1 (second series), stronger effect = lower value 0.97 | locus YJL095W, strain BCK1, stronger effect = lower value 1.03 and 0.991 | locus YJL115W, strain asf1, stronger effect = lower value 0.982 | locus YJL129C, strain trk1, stronger effect = lower value 0.966 | locus YJL134W, strain LCB3, stronger effect = lower value 1 | locus YJL154C, strain vps35, stronger effect = lower value 0.984 | locus YJL164C, strain tpk1, stronger effect = lower value 0.988 | locus YJL166W, strain qcr8, stronger effect = lower value 0.996 | locus YJL168C, strain set2, stronger effect = lower value 1.04
